# Pf apPOL inh: Pf-apPOL DNA polymerase inhibition | 0.25% of 210,000 active | Recombinant Pf-apPOL, molecular beacon fluorescence, 1.5 h | AID 1794808 | inhibition, % at 10 µM
# mHTT CaM bind: disrupts binding of mutant huntingtin to calmodulin. P42858. AlphaScreen His-mHTT/GST-CaM binding, luminescence. inhibition, % at 15 µM. 3.6% of 190,000 active. AID 1671202;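 also: 0% = both proteins with DMSO and 100% = one protein alone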
# * hit, by the source's call; / = not tested or not shown; + = active, no number. Compounds with a hit are over-represented: about 3.6% of the library has one in this group of screens. Rule as the data show it: active = inhibition above about 50%; inactive = the rest.
SMILES,Pf apPOL inh,mHTT CaM bind
O=S(=O)(c1ccc(Cl)c(Cl)c1Cl)n1nnc2ccccc21,-4,-8
CCC(=O)Nc1ccc(NC(=O)COc2ccc(C)c(C)c2)cc1,-9,-5
O=C(NCCOc1ccc(-c2ccccn2)nn1)c1cc(Cl)ccc1Cl,3,100*
N#Cc1ccc(C(=O)Nc2nnc3ccccn23)cc1,-5,33
Cc1cccc(-c2nc(-c3nnn(-c4ccccc4)c3C)no2)c1,1,-23
CCCC(C(=O)O)N1C(=O)C(=Cc2ccccc2OC)SC1=S (centres undefined),-60,60*
Cc1cc(C)c(-n2c(O)c(C=C3C=Nc4ccccc43)c(=O)[nH]c2=O)c(C)c1,2,100*
CCC(=O)Nc1ccc(NC(=O)CC)cc1,-6,0
Cc1ccc(C(=O)N2CCC(CCNS(=O)(=O)c3ccccc3C)CC2)cc1,-1,49
CN(C)c1ccc(C2C3=C(CCCC3=O)Nc3nc(SCc4ccccc4F)[nH]c(=O)c32)cc1 (centres undefined),-5,52*
Cc1ccc(NC(NC(=O)c2ccco2)C(=O)c2ccccc2)c(C)c1 (centres undefined),-6,12
Cc1nc2ccc(N(C)C)cc2s1,-7,13
O=C(O)CCCc1nc2ccccc2[nH]1,-2,-6
CN(C)/C=C1\C(=O)N(c2nc3ccccc3s2)N=C1c1ccccc1,-9,-1
O=C1Nc2ccccc2C1=Nc1ccc(C(=O)O)cc1,0,1
O=Cc1ccc(-c2ccccc2[N+](=O)[O-])o1,-1,8
COc1ccc(C2CC(c3ccc(Br)cc3)Nc3ncnn32)c(OC)c1 (centres undefined),-4,57*
Cc1ccc(-c2ccc(CN3C(C(C)C)C(=O)N(Cc4cn(Cc5ccco5)nn4)CCS3(=O)=O)cc2)cc1 (centres undefined),-6,65*
CCC(CO)NCC(O)Cn1c2c(c3cc(C)ccc31)CCCC2 (centres undefined),-8,54*
COc1cc(C)c(CNc2cc(C)ccc2OC)cc1C,-7,89*
Cc1nc(-c2ccccc2)sc1C(=O)NNC(=O)c1c(C)noc1C,-10,/
COc1ccccc1CNc1ccc2c(c1)ncn2-c1ccccc1OC,1,62*
CCSc1ccsc1C1C(C#N)=C(N)N(c2ccc([N+](=O)[O-])cc2)C2=C1C(=O)CCC2 (centres undefined),5,51*
COc1cc(C(O)CO)ccc1O (centres undefined),-5,/
C=CCNC(=O)C(=O)Nc1cc(OC)ccc1OC,-7,-4
SMILES,Pf apPOL inh,mHTT CaM bind
Cc1noc(COC2CCCN(C(=O)COc3ccccc3)C2)n1 (centres undefined),-2,-8
COc1ccccc1C1CC(c2ccc(Br)cc2)=NN1C(=O)CCC(=O)O (centres undefined),-1,10
CCCn1ccc2sc(C)c(C(=O)N3CCN(c4ccccc4)CC3)c2c1=O,2,35
Cc1cccc(NC(c2cccnc2)c2ccc3ccc(C)nc3c2O)n1 (centres undefined),-6,90*
COc1cc(C(Nc2ccccn2)c2ccc3cccnc3c2O)cc(Br)c1OC (centres undefined),-3,98*
Cc1ccnc(Nc2ccc(NCCNC(=O)c3c(F)cccc3F)nn2)c1,-6,100*
N#Cc1c(-c2ccco2)cc(-c2ccco2)[nH]c1=O,93*,/
NC(=O)Cc1nc(-c2ccccn2)n[nH]1,-7,99*
CCCC(=O)NC(c1ccccc1OC)c1cc(Cl)c2cccnc2c1O (centres undefined),-12,51*
CCCCNC(=O)C1CC(c2cccc(OC)c2)=NO1 (centres undefined),-5,-9
O=C1CCCC2=C1C(c1ccc(Cl)cc1)C1C(=O)c3ccccc3C1=N2 (centres undefined),11,66*
CCOc1ccc(C2=C/C(=C\c3ccc(Br)o3)C(=O)O2)cc1,-5,98*
CC1(C)COc2ccc(NC(=O)C34CC5CC(CC(C5)C3)C4)cc2NC1=O,-2,6
O=C(c1cccc(F)c1)N1CCCC(c2ccnc(Nc3ccccc3)n2)C1 (centres undefined),0,18
CN(C)c1ccc(CNc2ccc3c(c2)ncn3C(C)(C)C)cc1,-4,78*
Cc1cccc(-c2nc(C3CCN(C(=O)COc4ccc(Cl)cc4)CC3)no2)c1,-1,80*
COc1ccc(OC)c(C2C(C(=O)Nc3ccccn3)=C(C)Nc3nnnn32)c1 (centres undefined),5,12
CCOc1nccnc1NC1CCN(C(=O)Cc2ccsc2)CC1,-8,5
CNC(=O)N1CCCC(c2cccc(C(=O)N3CCN(c4ccccc4)CC3)c2)C1 (centres undefined),-7,-1
Cc1sc2cc(C(=O)N3CCC(C)CC3)[nH]c2c1CN1CCOCC1,-7,69*
CCN(CC)C(=O)CC(c1cc(OC)c(OC)c(OC)c1)c1c(OC)cc(OC)c2ccc(=O)oc12 (centres undefined),-3,26
O=C1C=CC(=NS(=O)(=O)c2ccccc2)C=C1Br,-5,57*
Cc1sc(NC(=O)c2ccco2)c(C(c2cccnc2)N2CCN(c3ccccc3)CC2)c1C (centres undefined),12,18
CC1=NN(c2ccccc2)C(=O)C1,-3,/
Fc1cccc(NCc2ccco2)c1,2,14
SMILES,Pf apPOL inh,mHTT CaM bind
Cc1ccnc(N2CCC(C(=O)N3CCN(c4cccc(C)c4C)CC3)CC2)n1,1,-1
CC(C)(C)CC(=O)N1CCC(COc2ccccc2C(=O)N2CCOCC2)CC1,-4,-1
CCCCCCCCCCCCSC(=S)c1c(C)[nH]n(-c2ccccc2)c1=O,-21,/
Cc1[nH]nc2nc(SCC(=O)NCc3ccco3)n(-c3ccc(Br)cc3)c(=N)c12,-2,80*
COc1ccc(-c2csc(Nc3ccc(S(N)(=O)=O)cc3)n2)cc1,-4,52*
COc1ccc(-c2oc(N=CN3CCCCCC3)c(C#N)c2-c2ccc(OC)cc2)cc1,3,20
COc1ccc(-c2coc3c4c(ccc3c2=O)OCN(c2cc(Cl)c(OC)cc2OC)C4)cc1,-1,60*
COc1ccc(Nc2cc(N3CCOCC3)c3noc4c3c2C(=O)c2ccccc2-4)cc1,1,43
Cn1cc(S(=O)(=O)Nc2ccc(F)cc2Cl)c2cccnc21,93*,69*
CCc1cc(C2CCCN2C(=O)c2cccc(C(F)(F)F)c2)on1 (centres undefined),-1,-9
CSc1nsc2nc(=O)c(C=C3C=Nc4ccccc43)c(N)n12,-1,17
CCN(CCNC(=O)CN1C(=O)/C(=C/c2ccccc2F)Sc2ccccc21)c1ccccc1,1,17

# Source: PubChem BioAssay (University of Kansas High Throughput Screening Laboratory)
